Columns and labels:
Conditions in all cases: concentration: 1 μM,replicates: in singlicate; n = 1
[1] = system: T1, DCAMKL2
T1 construct: gene DCLK2

[2] = system: T2, DCAMKL3
T2 construct: gene DCLK3

[3] = system: DDR1
[4] = system: DDR2
[5] = system: T3, DLK
T3 construct: gene MAP3K12

[6] = system: T4, DMPK2
T4 construct: gene CDC42BPG

[7] = system: DMPK
[8] = system: T5, DRAK1
T5 construct: gene STK17A

[9] = system: T6, DRAK2
T6 construct: gene STK17B

[10] = system: DYRK1A
[11] = system: DYRK1B
[12] = system: DYRK2
[13] = system: EGFR
[14] = system: EIF2AK1
[15] = system: EPHA1
[16] = system: EPHA2
[17] = system: EPHA3
[18] = system: EPHA4
[19] = system: EPHA5
[20] = system: EPHA6
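Also: KINOMEscan kinase panel screen.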

Structure (SMILES)	%Inh [1]	%Inh [2]	%Inh [3]	%Inh [4]	%Inh [5]	%Inh [6]	%Inh [7]	%Inh [8]	%Inh [9]	%Inh [10]	%Inh [11]	%Inh [12]	%Inh [13]	%Inh [14]	%Inh [15]	%Inh [16]	%Inh [17]	%Inh [18]	%Inh [19]	%Inh [20]
CC(C)S(=O)(=O)N1CCN(Cc2ccc3c(c2)nc(NC(=O)c2ccsc2)n3C[C@H](O)c2ccccc2)CC1 [GW635815]	0%	9%	46%	19%	69%	0%	0%	72%	11%	48%	70%	21%	20%	1%	0%	0%	11%	15%	0%	7%
O=C(Nc1cccc(Oc2ccc3nccn3n2)c1)Nc1cccc(C(F)(F)F)c1	15%	0%	99.3%	97.8%	3%	15%	0%	0%	0%	0%	26%	8%	23%	0%	21%	75%	8%	51%	11%	15%
O=C(NOCC1CC1)c1cc(Br)c(F)c(F)c1Nc1ccc(I)cc1Cl	2%	0%	0%	22%	0%	0%	0%	0%	0%	0%	17%	0%	0%	0%	0%	0%	0%	0%	0%	0%
Cl.c1ccc(Oc2ccc(Nc3ccnc4cc(-c5ccc(CN6CCNCC6)o5)ccc34)cc2)nc1 [GW567142]	0%	36%	70%	27%	41%	0%	0%	9%	0%	1%	0%	33%	97.7%	0%	77%	0%	16%	0%	0%	0%

From paper PMC5540273 (PLoS ONE, 2017)
